From PubChem BioAssay AID687009 (National Center for Advancing Translational Sciences (NCATS), 2013)
Inconclusive results are not listed. Active and inactive are the calls of the source. Calls follow the shape of the dose curve; as a rule, active = well fitted curve in the direction sought with a large enough effect; inconclusive = small, poorly fitted or top-dose-only effect, or another doubt; inactive = no such curve, though single readings can be large or run the other way.

Biological target: Lysine-specific histone demethylase 1A (Homo sapiens) (UniProt O60341)
Assay: qHTS Assay for Inhibitors of Human Jumonji Domain Containing 2E (JMJD2E): Counterscreen with LSD1
Source text: The fine interplay among methylation states of several lysine residues on the tails of histone proteins is a major determinant of the transcriptional state of the associated DNA coding regions and is commonly referred to as the histone code. Histone lysine demethylases catalyze the removal of methyl groups from methylated lysine sidechains on histones H3 and H4, thus antagonizing the reactions catalyzed by histone lysine methyltransferases. […] In search for novel inhibitors of JMJD2E demethylase, a member of the largest set of histone demethylases belonging to the Fe(II) and 2-oxoglutarate oxygenase (2OG) superfamily, we performed a quantitative high-throughput screen (Inglese 2006) by using an assay which utilizes a trimethylated peptide substrate corresponding to a fragment of histone H3 (sequence ARKme3STGGK) with detection of the formaldehyde co-product in real time by a formaldehyde dehydrogenase (FDH) coupled reaction. […]
The assay was performed in a buffer containing 10 mM HEPES, Na pH 7.5, 5 mM MgCl2, 50 mM KCl, 0.01% Nonidet P-40, and 0.1% BSA. […] The plate was then centrifuged at 1,000 rpm for 15 seconds, and the fluorescence intensity was recorded on a ViewLux High-throughput CCD imager (Perkin-Elmer) using standard TAMRA optics (525 nm excitation and 598 nm emission). The plate was then incubated for 30 min at room temperature, and a second read on the ViewLux was performed. […]

SMILES: CN1CCN(c2cnc3c(O)ccc(C(=O)O)c3c2)CC1
- outcome: inactive
